In all, about 2,400 compounds went through this assay and about 220 (9.2%) were called active. Many of the other results were omitted from the sample, so actives are more common in it than they were. Unmarked numbers belong to inactive results.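 The calls were made as follows: active = signal change above the mean of dofetilide-free buffer controls plus 3 SD, so a positive margin; inactive = the rest.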

This assay in a line: nonspecific flux effects in parental CHO-K1, confirmation, counter-screen for hERG block protection project, cell-based, CHO-K1 parental line, FluxOR thallium flux (AID 1839).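 Also: compounds applied alone with no dofetilide to cells lacking hERG.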 As to conditions: CHO-K1 parental cells, FluxOR thallium flux fluorescence; at 10 µM. In general terms: Counterscreens check selectivity or assay interference.
In the case of `O=c1c2ccccc2nc(-c2ccc(Cl)c(Cl)c2)n1O`, the signal change vs control minus 3*SD hit threshold (margin above threshold, higher = more increase) was 20.1% (active).

With `O=C(NC(=S)NCCC1=CCCCC1)c1ccc(Br)o1`, the signal change vs control minus 3*SD hit threshold (margin above threshold, higher = more increase) was -1.2%.

As to `COC(=O)c1sc(NC(=S)NC(=O)c2ccccc2C)nc1C`, the signal change vs control minus 3*SD hit threshold (margin above threshold, higher = more increase) was -2.6%.

For `C/C(=N/NC(=O)c1ccncc1)c1ccc2c(c1)OCO2`, the signal change vs control minus 3*SD hit threshold (margin above threshold, higher = more increase) was -30.7%.

Take `COc1ccc2nc(/N=C/c3c(C)[nH]n(-c4ccc(C)cc4C)c3=O)sc2c1`: the signal change vs control minus 3*SD hit threshold (margin above threshold, higher = more increase) is 22.3% (active).

For the compound `O=c1c(-c2ccc(Cl)cc2)[n+]([O-])c2ccccc2n1O`, the signal change vs control minus 3*SD hit threshold (margin above threshold, higher = more increase) is 29.3% (active).

As for `CCc1nnc(NC(=O)C2CCCCN2S(=O)(=O)c2ccccc2)s1` (stereo unspecified), the signal change vs control minus 3*SD hit threshold (margin above threshold, higher = more increase) was -23%.

With `CCC(=O)Nc1ccc(N2CCOCC2)c(S(=O)(=O)Nc2ccc(OC)cc2)c1`, the signal change vs control minus 3*SD hit threshold (margin above threshold, higher = more increase) was -21.7%.

For `CCC(=O)NC(=S)NNC(=O)c1ccccc1[N+](=O)[O-]`, the signal change vs control minus 3*SD hit threshold (margin above threshold, higher = more increase) is -28%.

Take `CCc1ccc2[nH]c(O)c(N=Nc3nc(-c4ccccc4)cs3)c2c1`: the signal change vs control minus 3*SD hit threshold (margin above threshold, higher = more increase) is -38.8%.

`Oc1ccc(N=Nc2ccccc2-c2nn[nH]n2)c(O)c1`: the signal change vs control minus 3*SD hit threshold (margin above threshold, higher = more increase) was -14.2%.

As for `Cc1nonc1CN(C)C(=O)c1ccc(OC2CCN(Cc3ccccn3)CC2)cc1`, the signal change vs control minus 3*SD hit threshold (margin above threshold, higher = more increase) is -22.2%.

Turning to `COc1ccc(NC(=O)c2ccc(COCC(F)(F)C(F)F)cc2)cc1`, the signal change vs control minus 3*SD hit threshold (margin above threshold, higher = more increase) was -40.3%.

On to `S=C(Nc1ccccc1)Nc1nc2ccccc2n1CCOc1ccccc1`, for which the signal change vs control minus 3*SD hit threshold (margin above threshold, higher = more increase) was -30.2%.

As for `O=C1c2cccc3cccc(c23)C(=O)C1(O)O`, the signal change vs control minus 3*SD hit threshold (margin above threshold, higher = more increase) was -20.6%.

Consider `Cc1sc2nc(CN3CCOCC3)[nH]c(=S)c2c1C`, for which the signal change vs control minus 3*SD hit threshold (margin above threshold, higher = more increase) was 21.4% (active).

Take `O=C(N/N=C/c1ccc(Sc2ccccn2)o1)c1cc2ccccc2cc1O`: the signal change vs control minus 3*SD hit threshold (margin above threshold, higher = more increase) was -17.7%.

In the case of `CCCCOC(=O)c1ccc(NC(=S)NC(=O)c2c(Br)c(C)nn2C)cc1`, the signal change vs control minus 3*SD hit threshold (margin above threshold, higher = more increase) was 6.3% (active).

As to `COc1ccc(CCNC(=O)c2cc3ccccc3oc2=O)cc1`, the signal change vs control minus 3*SD hit threshold (margin above threshold, higher = more increase) is -38.8%.

In the case of `CCN(Cc1ccccc1)C(=S)NC(=O)c1ccccc1Br`, the signal change vs control minus 3*SD hit threshold (margin above threshold, higher = more increase) is 27% (active).

In the case of `C=CCc1cccc(C2Nc3ccccc3C(=O)N2O)c1O` (stereo unspecified), the signal change vs control minus 3*SD hit threshold (margin above threshold, higher = more increase) is -26.4%.

For `CCOC(=O)c1c(NC(=O)/C=C/c2ccco2)sc(C)c1C`, the signal change vs control minus 3*SD hit threshold (margin above threshold, higher = more increase) is -32.2%.

`C/C(=N\NC(=O)c1cc2ccccc2cc1O)c1ccccn1`: the signal change vs control minus 3*SD hit threshold (margin above threshold, higher = more increase) is -32.4%.

For `COCCCn1c(=S)[nH]c2sc3c(c2c1=O)CCCC3`, the signal change vs control minus 3*SD hit threshold (margin above threshold, higher = more increase) is 2.5% (active).

As for `CCOc1ccc(CC(C(N)=O)C(N)=O)cc1`, the signal change vs control minus 3*SD hit threshold (margin above threshold, higher = more increase) was -32.5%.

As to `Cc1nn(CCC(=O)NNC(=S)Nc2ccc(F)cc2)c(C)c1[N+](=O)[O-]`, the signal change vs control minus 3*SD hit threshold (margin above threshold, higher = more increase) was -35.8%.

As for `CC1Cc2cc(S(=O)(=O)NCc3ccccc3)ccc2N1C(=O)C1CCC1` (stereo unspecified), the signal change vs control minus 3*SD hit threshold (margin above threshold, higher = more increase) was -33.7%.

On to `Cc1ccc(OCc2ccoc2C(=O)O)cc1C`, for which the signal change vs control minus 3*SD hit threshold (margin above threshold, higher = more increase) is -4.5%.

`Cc1cccc(NC(=O)CN2C(=O)S/C(=C\c3cccn3-c3cccc(C(=O)O)c3)C2=O)c1`: the signal change vs control minus 3*SD hit threshold (margin above threshold, higher = more increase) is -27.2%.

Regarding `COc1ccc2nc(N3CCCCC3)c(/C=C3\SC(=S)NC3=O)cc2c1`, the signal change vs control minus 3*SD hit threshold (margin above threshold, higher = more increase) is -33%.

On to `Oc1c(Cl)cc(Cl)cc1/C=N/c1nccs1`, for which the signal change vs control minus 3*SD hit threshold (margin above threshold, higher = more increase) was -6.3%.

For the compound `COc1ccccc1C(=O)NC(=S)NNC(=O)c1sc2ccccc2c1Cl`, the signal change vs control minus 3*SD hit threshold (margin above threshold, higher = more increase) was 23.2% (active).

Consider `CC(C1CC2CCC1C2)n1c(-c2cccs2)n[nH]c1=S` (stereo unspecified), for which the signal change vs control minus 3*SD hit threshold (margin above threshold, higher = more increase) is -18.6%.

In the case of `CCn1c(SC(C)C(=O)O)nc2sc3c(c2c1=O)CCC3` (stereo unspecified), the signal change vs control minus 3*SD hit threshold (margin above threshold, higher = more increase) was -5.9%.

As for `O=C(NC(=S)N(Cc1ccccc1)Cc1ccccc1)c1ccccc1F`, the signal change vs control minus 3*SD hit threshold (margin above threshold, higher = more increase) was -6.4%.

For `CC(=O)c1c(N2CCCC2)[nH]c(-c2ccccc2)nc1=S`, the signal change vs control minus 3*SD hit threshold (margin above threshold, higher = more increase) was -21.2%.

In the case of `CC(=O)c1ccc(S(=O)(=O)NCc2ccc(C(=O)N(C)CC(=O)Nc3cccc(F)c3)cc2)cc1`, the signal change vs control minus 3*SD hit threshold (margin above threshold, higher = more increase) is -20.8%.

For `COc1ccc(OCC(=O)Nc2c3c(nn2-c2ccc(OC)cc2)CS(=O)(=O)C3)cc1`, the signal change vs control minus 3*SD hit threshold (margin above threshold, higher = more increase) was -14.9%.

With `CCN(C(=S)NC(=O)c1ccccc1Br)C1CCCCC1`, the signal change vs control minus 3*SD hit threshold (margin above threshold, higher = more increase) was 16.2% (active).

With `CC(=O)c1c(N2CCN(Cc3ccccc3)CC2)[nH]c(-c2ccccc2)nc1=S`, the signal change vs control minus 3*SD hit threshold (margin above threshold, higher = more increase) is -16.4%.

As to `COc1ccc2nc(N=Nc3c(O)ccc4ccccc34)sc2c1`, the signal change vs control minus 3*SD hit threshold (margin above threshold, higher = more increase) was 1.7% (active).

Consider `O=[N+]([O-])c1cc(S(=O)(=O)/N=C(/c2ccccc2)N2CCOCC2)ccc1Cl`, for which the signal change vs control minus 3*SD hit threshold (margin above threshold, higher = more increase) was -31.7%.

Regarding `Cc1nnc(C)n1/N=C/c1cc(Br)cc(Br)c1O`, the signal change vs control minus 3*SD hit threshold (margin above threshold, higher = more increase) was -18.1%.

`CC12CCC(C(=O)OC3CCCCC3)(OC1=O)C2(C)C` (stereo unspecified): the signal change vs control minus 3*SD hit threshold (margin above threshold, higher = more increase) was -36.3%.

On to `CC1(C)Cc2c(sc3[nH]c(=S)n(Cc4ccccc4)c(=O)c23)CO1`, for which the signal change vs control minus 3*SD hit threshold (margin above threshold, higher = more increase) was -22.2%.

For the compound `Cc1cccc(NC(=O)CN2C(=O)S/C(=C\c3ccc(-c4cccc(C(=O)O)c4C)o3)C2=O)c1`, the signal change vs control minus 3*SD hit threshold (margin above threshold, higher = more increase) is -29.7%.

On to `Cc1ccc(/C(O)=C2\C(=O)C(=O)N(Cc3cccnc3)C2c2ccccc2[N+](=O)[O-])cc1` (stereo unspecified), for which the signal change vs control minus 3*SD hit threshold (margin above threshold, higher = more increase) was -21.1%.

Regarding `CCSc1nc(=S)cc(C)[nH]1`, the signal change vs control minus 3*SD hit threshold (margin above threshold, higher = more increase) was 26.3% (active).

In the case of `O=C(Cn1nc(-c2ccccc2)c2ccccc2c1=O)Nc1ccc(O)cc1`, the signal change vs control minus 3*SD hit threshold (margin above threshold, higher = more increase) was -37.1%.

As for `Cc1c(OC(C)C(=O)NCCN2CCOCC2)ccc2c3c(c(=O)oc12)CCC3` (stereo unspecified), the signal change vs control minus 3*SD hit threshold (margin above threshold, higher = more increase) was -28.3%.

Turning to `COc1ccc(NC(=O)CCN2C(=O)C3C4C=CC(C4)C3C2=O)cc1` (stereo unspecified), the signal change vs control minus 3*SD hit threshold (margin above threshold, higher = more increase) is -35%.
